Screening results (PubChem)
Hits are enriched below; roughly 8.8% of the tested compounds scored in any of these assays.
HTT aggregate = qHTS Multiplex Assay to Identify Dual Action Probes in a Cell Model of Huntington: Aggregate Formation (GFP); PC12 HttQ103-GFP aggregates, Acumen cytometry, 40 h; Potency, µM (titrated, usually from 46.1 µM), without a hit: top-dose activity change, negative = inhibition, usual class: inhibitors; actives 1.1% (n = 220,000); AID 1688, 2009; active = well fitted curve in the direction sought with a large enough effect; inconclusive = small, poorly fitted or top-dose-only effect, or another doubt; inactive = no such curve, though single readings can be large; an effect the other way counts as inactive or inconclusive; note: % is set by controls: 0 for no effect and ±100 for the full control effect; nearly all actives have a fitted effect of over 60% in size
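PC12 cells with ecdysone-inducible HTT exon1 Q103-GFP, induced by 100 nM tebufenozide, given compounds in a concentration series. GFP aggregates (1–25 um, 6 SD above background) counted in lysates by laser-scanning cytometry, 488 nm excitation.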
ALDH1A1 inh = qHTS Assay for Inhibitors of Aldehyde Dehydrogenase 1 (ALDH1A1); actives 7.3% (n = 220,000); Purified ALDH1A1, NADH fluorescence, propionaldehyde substrate; AID 1030, 2008; Potency, µM (highest dose often 75.3 µM), for the others: at the top dose activity, negative = inhibition, hits mostly inhibitors;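 note: plate controls were no enzyme wells and a reference inhibitor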
HPGD inh = qHTS Assay for Inhibitors of HPGD (15-Hydroxyprostaglandin Dehydrogenase) | purified HPGD, NADH fluorescence kinetic, PGE2 substrate | actives 4.3% (n = 150,000) | Potency, µM, inactives show at the top dose activity change, negative = inhibition, actives largely listed as inhibitors; note: % is set by controls: 0 for no effect and ±100 for the full control effect
Target sequence (P15428 whole entry, looked up): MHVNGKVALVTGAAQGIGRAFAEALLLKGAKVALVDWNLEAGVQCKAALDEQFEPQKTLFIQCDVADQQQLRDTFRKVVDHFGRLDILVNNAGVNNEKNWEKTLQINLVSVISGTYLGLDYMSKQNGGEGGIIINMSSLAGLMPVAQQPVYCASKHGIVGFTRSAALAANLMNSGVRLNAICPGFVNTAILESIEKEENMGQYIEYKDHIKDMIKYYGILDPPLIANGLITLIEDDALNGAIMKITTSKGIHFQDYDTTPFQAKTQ
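NADH formation kinetics: reaction with 30 uM PGE2 and 1 mM NAD+ (final), 20 nM enzyme, Tris-HCl pH 8 with Tween 20, after 15 min compound preincubation at room temperature. Fluorescence change, last versus first of five reads.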
HTT ATP protect = qHTS Multiplex Assay to Identify Dual Action Probes in a Cell Model of Huntington: Cytoprotection (ATP); Potency, µM (titrated, usually from 56.4 µM), inactives show cytoprotection (ATP increase), actives largely listed as activators; PC12 HTT-Q103 induced, cytoprotection, ATP luminescence, 40 h; actives 0.14% (n = 230,000); active = well fitted curve in the direction sought with a large enough effect; inconclusive = small, poorly fitted or top-dose-only effect, or another doubt; inactive = no such curve, though single readings can be large; an effect the other way counts as inactive or inconclusive; note: % of control where 0% means no effect; nearly all actives have a fitted effect of over 45% in size
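ATP quantification (ATPlite) reports survival of PC12 cells in which tebufenozide, 100 nM final, switches on Htt exon 1 with 103 glutamines linked to GFP; compounds are titrated.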
Lamin A splicing = qHTS Assay for Modulators of Lamin A Splicing. HeLa LMNA splicing GFP/RFP minigene ratio, 48 h. Potency, µM (doses to about 46.1 µM), for inactives: top-dose ratio change, negative = inhibition, actives largely listed as inhibitors. actives 0.01% (n = 200,000). AID 1487, 2009; active = well fitted inhibition curve with a large enough effect in the signal ratio, with a control signal flat, not every such curve was filed as active; inconclusive = small, poorly fitted or top-dose-only effect, or effect the other way, or a change in a side signal; the % refers to the signal ratio; note: % is set by controls: 0 for no effect and ±100 for the full control effect
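S3 HeLa cells stably expressing lamin A-EGFP splicing minigene plus DsRed2, 600 cells/well, 48 h compound exposure at 37C. Laser-scanning cytometry; analysed as GFP (500-530 nm)/RFP (575-640 nm) total intensity ratio; 0.5% DMSO vehicle.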
* marks the source's active call; other numbers are inactive results; [ ] = remark or other dose. Unless noted, calls come from the whole dose curve; as a rule, active = well fitted inhibition curve with a large enough effect (not every such curve was filed as active); inconclusive = small, poorly fitted or top-dose-only effect, or another doubt; inactive = no such curve, though single readings can be large or run the other way. Potency is the fitted concentration of half-maximal effect.

c1ccc(C2=Nc3ccccc3SC2c2nc3ccccc3[nH]2)cc1 (stereo unspecified) was read as HTT aggregate -21.6%, ALDH1A1 inh inconclusive, HPGD inh 35.5µM*, HTT ATP protect -103.5% and Lamin A splicing inconclusive.
Cc1onc(-c2c(F)cccc2Cl)c1C(=O)OCn1nnc2ccccc2c1=O was read as HTT aggregate -30.1%, ALDH1A1 inh -2.9%, HPGD inh 12.6µM*, HTT ATP protect -1.3%[10 µM] and Lamin A splicing inconclusive.
`Cc1cc(C(=O)COC(=O)c2n[nH]c3ccccc23)c(C)n1CC1CCCO1` (stereo unspecified) gave HTT aggregate 8.8%, ALDH1A1 inh -0.9%, HPGD inh 28.2µM*, HTT ATP protect -14.2% and Lamin A splicing inconclusive.
For CCOCCc1nn2c(=O)cc(COC(=O)CNC(=O)c3cccc(C)c3)nc2s1 the results were Lamin A splicing -1.1%[46 µM].
O=C(CCSc1ccccc1)NCC1CCCO1 (stereo unspecified) was read as HTT aggregate 10.5%, ALDH1A1 inh -1.7%, HPGD inh 15.8µM*, HTT ATP protect 3.2% and Lamin A splicing -8.0%.
Screening C[C@@]12C(=O)OC(=O)[C@@]1(C)[C@H]1CC[C@@H]2O1 returned HTT ATP protect -50.7%.
CCN(CC)c1ccc(/C=C2/C(=O)ON=C2C)cc1 was read as HTT aggregate -1.1%, ALDH1A1 inh 1.5µM*, HPGD inh -19.4%, HTT ATP protect 6.9%[10 µM] and Lamin A splicing -9.8%.
`O=C(C[n+]1ccn(CCCNP2(=O)C=C(c3ccccc3)OC(c3ccccc3)=C2)c1)c1cccs1` gave HTT aggregate -7.1%, ALDH1A1 inh 14.1µM*, HTT ATP protect -18.5% and Lamin A splicing -0.8%[46 µM].
COc1ccc(/C(C)=N/N=C(\C)c2ccc(OC)cc2OC)c(OC)c1 was read as HTT aggregate 13.1%, ALDH1A1 inh 12.8%, HPGD inh 0.7%, HTT ATP protect -0.6%[10 µM] and Lamin A splicing 9.5%.
For CCOC(=O)c1c(NC(C)=O)sc2c1CCCNC2=O the results were HTT aggregate inconclusive, ALDH1A1 inh 12.6µM*, HTT ATP protect -30.0%[10 µM] and Lamin A splicing -1.4%.
For N#CCCn1c(=O)c(-c2cc(F)cc(F)c2)nc2cnc(OCc3ccccc3)nc21 the results were ALDH1A1 inh inconclusive, HPGD inh inconclusive and HTT ATP protect -11.0%.
Cc1cc(C2=NNC(=NCCc3ccccc3)SC2)c(C)n1-c1c(C)n(C)n(-c2ccccc2)c1=O was read as HTT aggregate -8.1%[9.22 µM] and HTT ATP protect 0.6%[10 µM].
CCCCn1nnc(NC(=O)c2ccc(-c3ccccc3[N+](=O)[O-])o2)n1 was read as HTT aggregate 7.3%, ALDH1A1 inh inconclusive, HTT ATP protect -42.1% and Lamin A splicing -3.4%[46 µM].
For CCCc1nn2c(=O)cc(COC(=O)c3ccco3)nc2s1 the results were Lamin A splicing -2.4%[46 µM].
Screening CCOC(=O)c1c(N)sc(C(=O)OC)c1C returned HTT aggregate 2.4%[9.22 µM], ALDH1A1 inh inconclusive and HTT ATP protect 6.8%[10 µM].
Screening COc1ccc(-c2cc(CNC(=O)CN(C)Cc3ccccc3)on2)cc1 returned HTT aggregate -4.1%, ALDH1A1 inh 4.0%, HPGD inh 25.1µM*, HTT ATP protect -4.8% and Lamin A splicing inconclusive.
